The labels stand for the following.
B1: chr4:25747873:25747886:-|3pUTR|ENSG00000091490|msi1_unk|FALSE|overlapping (ssRNA)
RNA: GGGAGUUCUACAGUCCGACGAUCUAGCAGUUAUAAGGCACCUUGAAAUAAAUUGUUUGUGCCUGGAAAUGCAGGGAGGGCAAUAGCUUUGUAAAUUGGUUUACAUUUUUCUCCUUGAAUUUUUCUAGGGUCCUAGUGCUUCCGCAACAGAGGAUUGAGCAUCA
B2: ENSG00000107863:be:win_3601|CDS|ENSG00000107863|bound_else_gene|NA|bound_elsewhere_windowed (ssRNA)
RNA: GGGAGUUCUACAGUCCGACGAUCAAGGGAAUGGCUGAUAUUGAUAUACAAGAUGAUAAAUGGCGAGAUUUGAAUGUGAUAAGCAGUUUACUAAAAUCCUUCUUCAGAAAACUCCCUGAGCCUCUCUUCACAAAUGAUAAAUAUCAACAGAGGAUUGAGCAUCA
B3: chr6:52502144:52502313:-|3pUTR|ENSG00000065308|msi1|total|mutant (ssRNA)
RNA: GGGAGUUCUACAGUCCGACGAUCUCAGCCAUUCACAAGCAUUCAAAACCAAACCAAACAGCAGUUCAUAUACCUGCCUGAGACCGGCUGGUCCUCACCUCCAGAGCCAGCCAGCCCCGUCAGGGGCCAAACUUACUACCUUGACAACAGAGGAUUGAGCAUCA
B4: chr10:119917856:119917957:+|CDS|ENSG00000107651|unk|total|mutant (ssRNA)
RNA: GGGAGUUCUACAGUCCGACGAUCUAAGAAAAUCACUUUGCCAAGUAUUGGUCGAUUUCGUCACUUUACCAAUGAAACUUUGCCCGAUAUUUUAUUUUAUAACAGCCCCACCUACUGUCAGACAAUUGUGGAAAAAGCCGGAAUCAACAGAGGAUUGAGCAUCA
B5: ENSG00000064393:stop:overlap|stop_codon|ENSG00000064393|stop_codon|NA|stop_codon (ssRNA)
RNA: GGGAGUUCUACAGUCCGACGAUCUCUCCCUGGAGAGUGGUUUUCCUGCUUUUCUGCUGCUAGAAAUGUUGCUGUAUGGGAGCUAGUACAAUAGAAAGUGCCCAGUGACUGCAGGCGACCCUUACCGAGGAUUUUAUUCAAGUACAACAGAGGAUUGAGCAUCA
B6: chr12:104760787:104760888:+|3pUTR|ENSG00000171310|unk|total|mutant (ssRNA)
RNA: GGGAGUUCUACAGUCCGACGAUCUUCUUUUCUAAUGGCAUUGAAACUUUAAAAAAAAUGGAUUCAACUGUUUUUGCAGAAUGCCGAAAGUAUUCUGUGUCCUUGGUUAAAGAAAUCCACUUGUGAAGUGUGCCUGGAAAAUGACAACAGAGGAUUGAGCAUCA
B7: chr1:150220393:150220494:-|3pUTR|ENSG00000143401|msi1_unk|FALSE|overlapping (ssRNA)
RNA: GGGAGUUCUACAGUCCGACGAUCAUUGUAUGUAGAGAAAAAUUUUCAUUGACUCCCAUUGUGGAAUUCCCUAGCAAUUUAUUUAGACUUAAUUUUUUAAAUUCAAGCUUACUGUAUUAGUCAUUUUUAGCCCAUAAUUAAAACCAACAGAGGAUUGAGCAUCA
B8: chr12:98549999:98550103:+|3pUTR|ENSG00000120802|unk|total|mutant (ssRNA)
RNA: GGGAGUUCUACAGUCCGACGAUCUGUUUCCCAUACUGUUUUCAGCCUUUUGUUUAUAAUCCGAAAUUGUGAGAAGCUUCAUUCCGUGUUUAAAAAUGUGGGGAGAUAAAUCAGACUUAACAUGUAUGUAAGAUCAAUUCACUUCAACAGAGGAUUGAGCAUCA
B9: chr2:167954955:167954998:-|3pUTR|ENSG00000198648|msi1_unk|FALSE|overlapping (ssRNA)
RNA: GGGAGUUCUACAGUCCGACGAUCGUUGUAUUUAGAAAUUAAUAUACUUAUAAAAUUAAGAUUUAUUAGCCAAACUUGAAUUCUAGUUUUAAAACUGACUGUGAAUUUUAUUUUUCAUAUAUUUAUGCAUUACACACCUUAGCUCAACAGAGGAUUGAGCAUCA
B10: chr8:100287602:100287712:-|CDS|ENSG00000034677|unk|total|mutant (ssRNA)
RNA: GGGAGUUCUACAGUCCGACGAUCUGUGUGGAUUGCUUACGACAAUAUUUAAGGACCGAAAUCUCUGAAAGCAGAGUUAAUAUCCGUUGCCCAGAAUGUACUGAACGGUUUAAUCCCCAUGAUAUUCGCUUGAUAUUAAGUGAUCAACAGAGGAUUGAGCAUCA
B11: chr12:104760787:104760888:+|3pUTR|ENSG00000171310|unk|FALSE|unique (ssRNA)
RNA: B6 RNA with C83U, C84A
B12: chr12:909583:909684:+|3pUTR|ENSG00000060237|unk|FALSE|bound_elsewhere (ssRNA)
RNA: GGGAGUUCUACAGUCCGACGAUCUAGCUCUGUCCUUUACUUAUUGAGACACUUUAACUUUUUCCUUUGUAUUUCCAUUGUAUUAGAUAAAUAAAUGUGAAUGUAAAAUUGUAUAAAUUACUGUACUUGAAUACUUCUGUUUCCCAACAGAGGAUUGAGCAUCA
B13: chr1:150220393:150220494:-|3pUTR|ENSG00000143401|msi1_unk|total|mutant (ssRNA)
RNA: B7 RNA with U32C, A33C, U71C, A72C, U83C, A84C, U117C, A118C, U127C, A128C
B14: chr12:98549999:98550103:+|3pUTR|ENSG00000120802|unk|FALSE|unique (ssRNA)
RNA: B8 RNA with C60U, C61A, C83U, C84A
B15: chr8:100287602:100287712:-|CDS|ENSG00000034677|unk|FALSE|unique (ssRNA)
RNA: B10 RNA with C55U, C56A, C83U, C84A
B16: ENSG00000198856:stop:overlap|stop_codon|ENSG00000198856|stop_codon|NA|stop_codon (ssRNA)
RNA: GGGAGUUCUACAGUCCGACGAUCUGAGUUUUUUCAUGGCUAGAGUAUUCAUGAGAAUGAAACUGCCGGGCUAUCUGAUGGGUUAGAGUGCCUUUGAGAAGAAAUCAGUGGAUACUGGAUUUGCUCCUGUCAAUGAAGUUUUAACAACAGAGGAUUGAGCAUCA

Consider 16 molecules from publication PMC12136788.

Positions count from the first letter of the chain named. In all, about 5,800 sequences were measured (“enrichment r”: median about 0.54, highest 2% from about 16 on). Many of the other results were omitted from the sample, so the highest values are more common in it than they were.

The target of the assay is MSI1 full-length (mouse, UniProt Q61474 1-362). Kind of assay: nsRBNS (natural sequence RNA bind-n-seq); RBNS binding buffer (assumed for nsRBNS): 25 mM Tris pH 7.5, 150 mM KCl, 3 mM MgCl2, 0.01% Triton X-100, 500 ug/ml BSA, 20 U/ml SUPERase-In, 4 C; UNK is unkempt and MSI1 is Musashi-1; names of the RNAs are library labels; protein concentration not given here; high values mean tight binding.
MSI1 full-length, sequence (Q61474 whole entry): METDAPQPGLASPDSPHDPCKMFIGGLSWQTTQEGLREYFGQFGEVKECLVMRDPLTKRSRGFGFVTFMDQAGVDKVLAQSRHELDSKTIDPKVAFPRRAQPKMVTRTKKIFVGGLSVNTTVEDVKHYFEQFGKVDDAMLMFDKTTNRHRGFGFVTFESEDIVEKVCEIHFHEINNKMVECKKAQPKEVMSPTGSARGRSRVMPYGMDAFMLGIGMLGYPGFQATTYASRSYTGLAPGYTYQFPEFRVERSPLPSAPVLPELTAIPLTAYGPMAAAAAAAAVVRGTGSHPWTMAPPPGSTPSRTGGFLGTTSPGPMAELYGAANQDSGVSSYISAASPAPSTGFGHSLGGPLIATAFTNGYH
The molecule B1 registered a binding signal of 1.14 enrichment R.

In turn, B2 showed a binding signal of 0.64 enrichment R.

As for B3, the binding signal turned out to be 0.877 enrichment R.

Regarding B4, the binding signal came out at 0.52 enrichment R.

B5 registered a binding signal of 0.605 enrichment R.

For the molecule B6, the binding signal was found to be 0.231 enrichment R.

As for B7, the binding signal amounted to 61.8 enrichment R.

As to B8, the binding signal amounted to 0.426 enrichment R.

For the molecule B9, the binding signal is 9.9 enrichment R.

In turn, B10 yielded a binding signal of 0.307 enrichment R.

Take B11: the binding signal stood at 0.433 enrichment R.

Regarding B12, the binding signal was found to be 13.1 enrichment R.

B13 yielded a binding signal of 2.27 enrichment R.

B14 came in with a binding signal of 27.3 enrichment R.

In turn, B15 registered a binding signal of 22.4 enrichment R.

As for B16, the binding signal was 16.4 enrichment R.
